Drawing on PubChem BioAssay (NCATS), this text covers Potency and outcome for five compounds.

Test [1] can be described thus: OV-KATE Cancer Cell Toxicity qHTS against the NCATS CANVASS Library (AID 1347345). Note: potency is the fitted concentration of half-maximal effect. In outline: (§1)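 Viability read-out: CellTiter-Glo luminescence after 72 h compound exposure at 37 °C/5% CO2. Cells plated at 1000/well, 4 h pre-incubation; 11-point titration. Bortezomib served as control.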
Test [2] is described as follows: U-118MG Cancer Cell Toxicity qHTS against the NCATS CANVASS Library (AID 1347351). Note: potency is the fitted concentration of half-maximal effect. The procedure, abridged:
as §1

The nature of test [3]: COV-362 Cancer Cell Toxicity qHTS against the NCATS CANVASS Library (AID 1347352). Note: potency is the fitted concentration of half-maximal effect. The procedure, abridged:
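qHTS cytotoxicity: compounds tested in 11 concentrations on 1000 seeded cells per well over 72 h; bortezomib served as control; signal from CellTiter-Glo luminescence.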
On the technique in general: qHTS replaces the single test concentration by a dilution series.

Test [4] can be described thus: HPAF-II 24hr Apoptosis Induction qHTS against the NCATS CANVASS Library (AID 1347356). The procedure, abridged:
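Apoptosis induction in HPAF-II pancreatic cancer cells is measured as caspase-3/7 luminescence after a 24-hour exposure to compounds.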

A short description of test [5]: HPAF-II 12hr Apoptosis Induction qHTS against the NCATS CANVASS Library (AID 1347358). In outline:
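Apoptosis in HPAF-II pancreatic cancer cells is scored as caspase 3/7 luminescence following a 12-hour exposure to an 11-point compound series.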

Test [6] in a line: HEK293 24hr Apoptosis Induction qHTS against the NCATS CANVASS Library (AID 1347359). Note: potency is the fitted concentration of half-maximal effect. The procedure, abridged: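 Caspase-3/7 activation measured as luminescence from the DEVD-based Caspase-Glo reagent, 15 min at room temperature, following 24-hour compound treatment of HEK293 cells.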
Test [7] can be described thus: HPAF-II 18hr Apoptosis Induction qHTS against the NCATS CANVASS Library (AID 1347360). In outline:
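Caspase-3/7 activation was measured with luminescent Caspase-Glo 3/7 reagent (15 min, RT) in HPAF-II cancer cells (500 cells/well). Before detection, cells had been treated for 18 h at 37 C with compounds (11 points).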

Test [8] is described as follows: HEK293 12hr Apoptosis Induction qHTS against the NCATS CANVASS Library (AID 1347361). The procedure, abridged: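 HEK293 cells (500/well, DMEM + 10% FBS) were exposed to natural products across an 11-point series for 12 hours at 37 degrees C. Caspase-3/7 activity was then measured with DEVD luciferase luminescence after 15 min at room temperature.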
The target of test [9] is Luciferin 4-monooxygenase (Photinus pyralis) (UniProt P08659). Description: Firefly luciferase counterscreen qHTS: Assay Interference Panel against the NCATS CANVASS Library (AID 1347363). Note: series mostly up to about 57 µM. The procedure, abridged: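 Luminescence inhibition readout: compounds (11-point qHTS) sat 15 min at room temperature with substrate mix (0.013 mM luciferin and ATP), then firefly luciferase was added and signal read 5 min later.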
Sequence of Luciferin 4-monooxygenase (Photinus pyralis) (P08659 whole entry, looked up): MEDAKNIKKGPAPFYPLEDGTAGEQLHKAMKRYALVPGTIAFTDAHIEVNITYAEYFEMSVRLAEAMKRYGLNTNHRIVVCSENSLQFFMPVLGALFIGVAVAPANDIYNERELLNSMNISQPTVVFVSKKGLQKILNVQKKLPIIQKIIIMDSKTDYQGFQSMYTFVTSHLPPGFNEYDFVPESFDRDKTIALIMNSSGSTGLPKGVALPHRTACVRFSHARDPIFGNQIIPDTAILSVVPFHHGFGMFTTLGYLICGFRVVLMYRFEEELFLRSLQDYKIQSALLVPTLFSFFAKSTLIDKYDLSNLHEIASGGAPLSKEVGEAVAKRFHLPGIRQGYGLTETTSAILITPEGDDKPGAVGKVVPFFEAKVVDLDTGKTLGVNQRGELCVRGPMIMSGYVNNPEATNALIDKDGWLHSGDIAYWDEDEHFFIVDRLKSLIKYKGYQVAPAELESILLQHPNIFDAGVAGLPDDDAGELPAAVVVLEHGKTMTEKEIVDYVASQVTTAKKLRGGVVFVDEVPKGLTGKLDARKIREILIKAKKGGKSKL
On the technique in general: The purpose of a counterscreen is to sort out artefacts and off-target activity.

A short description of test [10]: KB-3-1 Cancer Cell Toxicity qHTS against the NCATS CANVASS Library (AID 1347366). Note: nearly all actives have a fitted effect of over 75% in size. Note: potency is the fitted concentration of half-maximal effect. In outline: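 CellTiter-Glo luminescence measured viability after 72 h at 37C. KB-3-1 cells were seeded at 500 per well in DMEM/10% FBS.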
Test [11] is described as follows: qHTS for ATAD5 Agonist screened against the NCATS CANVASS Library (AID 1347367).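 Note: luciferase reporter driven by ATAD5 which rises upon DNA damage.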 The procedure, abridged: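 Genotoxicity via ATAD5-luciferase luminescence after 16 h compound exposure (11-point series) at 37C in HEK293T-ATAD5 cells. CellTiter-Fluor viability read precedes the luminescence read; MMS serves as positive control.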
A short description of test [12]: MCF7 Cancer Cell Toxicity qHTS against the NCATS CANVASS Library (AID 1347369). In outline: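 Cytotoxicity was measured as CellTiterGlo luminescence (ATP) after 72 h at 37 °C. The cells were MCF7 at 500 per well, with an 11-point compound concentration series.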
The nature of test [13]: J3T Cancer Cell Toxicity qHTS against the NCATS CANVASS Library (AID 1347371). The procedure, abridged: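 Viability of the J3T glioma line from dog is scored by ATP luminescence after a 72 hr incubation with natural products.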
Test [14] concerns the target Nuclear receptor subfamily 1 group I member 3 (Homo sapiens) (UniProt Q14994). Kind of test: qHTS for Constitutive Androstane Receptor (CAR) Antagonist screened against the NCATS CANVASS Library (AID 1347372).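 Note: cells stimulated with 50 nM CITCO agonist so inhibition reflects antagonism; luciferase from CYP2B6 promoter reporter driven by hCAR in HepG2 cells; series mostly up to about 46 µM.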 In outline:
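HepG2-CYP2B6-hCAR double-stable cells plated, 4hr attach; cpd pin-transferred; CITCO 50 nM final; 24hr 37C/5% CO2; CellTiter-Fluor 1hr (fluorescence), then ONE-Glo luminescence.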

Test [15] has the same target. Kind of test: qHTS for Constitutive Androstane Receptor (CAR) Agonist screened against the NCATS CANVASS Library (AID 1347373).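 Note: every well also contained 1.5 µM PK11195 alongside the test compound.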 In outline: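 CAR agonism is scored as CYP2B6-promoter luciferase induction in a double-stable transfected HepG2 line, where 1.5uM PK11195 is included in each well. Compounds were tested over a 24hr exposure.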
Test [16] in a line: 10-beta competent E. coli microbial cell viability qHTS against the NCATS CANVASS Library (AID 1347376). Note: series mostly up to about 46 µM. The procedure, abridged: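 Cytotoxicity toward competent E. coli is scored from cellular ATP content via BacTiter-Glo luminescence following overnight compound exposure at 37C, 5% CO2.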
The nature of test [17]: qHTS for H2AX Agonists against the NCATS CANVASS Library (AID 1347378). In outline:
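Phospho-H2AX (S139) in CHO-K1 lysates measured by HTRF, reported as 665/615 nm emission ratio after 24 hr antibody incubation at room temperature. Cells were first treated with a compound series for 3 hr at 37C (0.76% DMSO final).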

Test [18] can be described thus: qHTS for Inflammasome Signaling Inhibitors: IL-1-beta AlphaLISA screen against the NCATS CANVASS Library (AID 1347379).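 For Potency: secreted IL-1B measured as AlphaLISA emission at 615 nm; potency is the fitted concentration of half-maximal effect.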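 Note: human THP-1 cells primed with LPS then triggered with ATP.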 In outline: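 Human THP-1 cells were pretreated 1 hr at 37 °C with compounds (up to 57.5 uM final), then stimulated with LPS (250 ng/mL final) and ATP (1.25 mM final). Secreted IL-1B was read by AlphaLISA after 16 hr.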
Test [19] in a line: Inflammasome Signaling qHTS Counterscreen: IL-1-beta AlphaLISA counterscreen against the NCATS CANVASS Library (AID 1347381).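 Note: cell-free check with purified IL-1β in medium and no THP-1 cells; series mostly up to about 57 µM.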 In outline: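 To flag interference with the AlphaLISA read-out, a known amount of purified IL-1-beta (4 pg) replaced cell supernatant. Detection used anti-IL-1-beta acceptor beads, biotinylated antibody and streptavidin donor beads at room temperature.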

A short description of test [20]: Viability qHTS for inhibitors of the SERCaMP assay screened against the NCATS CANVASS Library (AID 1347400). Note: nearly all actives have a fitted effect of over 70% in size. Note: potency is the fitted concentration of half-maximal effect. In outline: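 Cytotoxicity counter-screen: ATP content (CellTiter-Glo luminescence) of SH-SY5Y-GLuc SERCaMP MJH297 cells after 48 h at 37C with compounds in an 11-point qHTS series.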

Records with an inconclusive call do not appear. Calls of active or inactive are those of the source. Calls come from the whole dose curve; as a rule, active = well fitted curve in the direction sought with a large enough effect; inconclusive = small, poorly fitted or top-dose-only effect, or another doubt; inactive = no such curve, though single readings can be large; an effect the other way counts as inactive or inconclusive. Numbered stars: 1 amine (or outer) side, 2 acyl side, 3 side chain; on linkers, the order of the positions; unused ones are H or OH. Square brackets hold non-standard residues; d marks the D form. Peptide text beside a SMILES is read from it. ξ: configuration not given here. X4 = O=C(C1CC2(c3ccc(O)cc3)c3ccccc3NC2N1[*:1])[*:2]; ξW = NC(Cc1c[nH]c2ccccc12)C(=O)O; ξY = NC(Cc1ccc(O)cc1)C(=O)O

Sequence of Nuclear receptor subfamily 1 group I member 3 (Homo sapiens) (Q14994 whole entry, looked up): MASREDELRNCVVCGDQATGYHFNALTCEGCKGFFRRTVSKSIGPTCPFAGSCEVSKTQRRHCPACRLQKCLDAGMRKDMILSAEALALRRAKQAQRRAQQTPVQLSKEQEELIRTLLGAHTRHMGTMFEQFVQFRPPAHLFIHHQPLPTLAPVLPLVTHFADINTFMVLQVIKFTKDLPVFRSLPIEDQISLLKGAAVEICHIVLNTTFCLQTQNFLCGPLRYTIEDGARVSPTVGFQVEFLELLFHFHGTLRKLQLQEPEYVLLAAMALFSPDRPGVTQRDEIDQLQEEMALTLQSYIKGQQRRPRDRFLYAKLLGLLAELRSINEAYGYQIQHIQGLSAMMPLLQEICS

Take `CC(=O)O[C@H]1CC[C@@]2(C)C(CC[C@]3(C)C2CC=C2C4CC(C)(C)CC[C@]4(C)CC[C@]23C)C1(C)C` (stereo partly drawn): the Potency entry in test [1], in test [2], in [3], in test [5], in [6] and in test [7] was “inactive” throughout. The Potency result in test [8], in [9], in [10], in test [11], in [12] and in [13] was “inactive” throughout. The Potency entry in test [14], in test [17], in [18] and in test [20] was “inactive” throughout. In addition, the result in test [4], in test [15], in [16] and in test [19] was inactive.
Take `CC(C)=CCC[C@@H](C)[C@@H]1CC[C@@]2(C)C[C@H]3C(C)=CC(=O)[C@@H]3/C(C=O)=C\C[C@H]12`: the Potency in test [1] was 9.41 µM (active); in test [2], 7.49 µM (active); in test [3] it was 11.8 µM (active); in [6], 26.4 µM (active); in test [10], 10.5 µM (active); in test [18], 17.2 µM (active). Also, in test [20], the Potency was 42.8 µM (active). The Potency entry in test [9], in test [11] and in test [17] was “inactive” in each case. Further, the outcome in test [15], in test [16] and in test [19] was inactive.
Take `CC[C@H](C)[C@H](NC(=O)C(Cc1ccc(O)cc1)NC(=O)C(Cc1c[nH]c2ccccc12)NC(=O)[C@H](C)N)C(=O)N1C(C(=O)NC(Cc2ccc(O)cc2)C(=O)O)CC2(c3ccc(O)cc3)c3ccccc3NC12` (stereo partly drawn) (H-A[ξW][ξY]I[X4][ξY]-OH): the Potency result in test [1], in test [2], in [3], in [5], in [6] and in [7] was “inactive” in each case. The Potency result in test [8], in test [9], in [10], in [11], in test [12] and in test [13] was “inactive” throughout. Further, the Potency entry in test [14], in test [17], in [18] and in test [20] was “inactive” throughout. Further, the compound was classed as inactive in [4], in test [15], in test [16] and in test [19].
As for `O=Cc1ccc2n1C[C@@]1(C[C@H](O)[C@@H](CO)O1)OC2`, the Potency entry in test [1], in [2], in test [3], in test [5], in test [6] and in [7] was “inactive” each time. Also, the Potency entry in test [8], in test [9], in test [10], in test [11], in test [12] and in test [13] was “inactive” each time. For the same compound, the Potency entry in [14], in [17], in [18] and in test [20] was “inactive” each time. Also, the compound was called inactive in test [4], in [15], in [16] and in [19].
With `OCc1ccc2ocnc2c1`, the Potency result in [1], in test [2], in test [3], in test [5], in test [6] and in test [7] was “inactive” in each case. Also, the Potency result in test [8], in test [9], in [10], in [11], in test [12] and in test [13] was “inactive” in each case. The Potency result in test [14], in [17], in [18] and in [20] was “inactive” each time. Further, the compound was classed as inactive in [4], in test [15], in test [16] and in [19].
